The term inhibition denotes the drop in the measured response relative to a control, in per cent.

Structures are written as SMILES. Where “and” joins values, the source holds several entries; their conditions need not be identical. Equal values may be shown once. Out of some 220,000 compounds screened, about 910 (0.41%) were called active.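 How the source made its calls: active means primary inhibition above the hit cutoff, then over 50% inhibition at one or more dose response concentrations (cut at about 23% in these data, passing the limit was not always enough); inconclusive means conflicting primary data, or primary hits not chosen for dose response; inactive means low primary inhibition, or under 50% at every dose.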 The list comes from a sample in which actives are over-represented; it also holds similar structures and randomly drawn compounds. Potency and affinity values are given separately. More than one record can exist for a structure, and the calls need not agree.

Aminopeptidase N (Plasmodium falciparum (isolate 3D7)), sequence (O96935 whole entry, looked up): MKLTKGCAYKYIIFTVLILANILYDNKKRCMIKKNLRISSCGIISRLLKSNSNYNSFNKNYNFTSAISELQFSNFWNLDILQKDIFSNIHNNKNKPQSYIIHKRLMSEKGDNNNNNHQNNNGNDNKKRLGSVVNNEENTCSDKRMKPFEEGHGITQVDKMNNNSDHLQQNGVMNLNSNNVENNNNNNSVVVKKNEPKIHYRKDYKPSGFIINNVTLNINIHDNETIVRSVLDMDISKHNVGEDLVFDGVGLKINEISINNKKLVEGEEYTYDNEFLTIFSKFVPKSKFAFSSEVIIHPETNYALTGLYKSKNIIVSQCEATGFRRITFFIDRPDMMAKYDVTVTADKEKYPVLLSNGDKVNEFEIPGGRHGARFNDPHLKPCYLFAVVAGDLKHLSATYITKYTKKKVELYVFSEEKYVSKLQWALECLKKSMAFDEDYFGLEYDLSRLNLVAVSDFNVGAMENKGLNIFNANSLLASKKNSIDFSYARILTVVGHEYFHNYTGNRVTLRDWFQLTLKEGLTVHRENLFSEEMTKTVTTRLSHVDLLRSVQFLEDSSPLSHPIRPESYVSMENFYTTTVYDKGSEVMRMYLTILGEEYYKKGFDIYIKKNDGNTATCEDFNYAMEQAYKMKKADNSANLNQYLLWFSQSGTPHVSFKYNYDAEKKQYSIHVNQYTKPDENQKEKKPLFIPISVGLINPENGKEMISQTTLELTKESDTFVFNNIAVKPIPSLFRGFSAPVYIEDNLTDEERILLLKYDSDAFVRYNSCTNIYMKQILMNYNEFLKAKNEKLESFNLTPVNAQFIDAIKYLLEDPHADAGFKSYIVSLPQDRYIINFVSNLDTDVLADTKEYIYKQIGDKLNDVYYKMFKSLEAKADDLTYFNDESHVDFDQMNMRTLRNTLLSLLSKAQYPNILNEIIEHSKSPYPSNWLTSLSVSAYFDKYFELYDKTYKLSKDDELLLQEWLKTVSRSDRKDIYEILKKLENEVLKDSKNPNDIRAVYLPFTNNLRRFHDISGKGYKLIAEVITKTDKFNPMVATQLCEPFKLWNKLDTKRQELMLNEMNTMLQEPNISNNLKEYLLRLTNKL

The assay concerns the target Aminopeptidase N (Plasmodium falciparum (isolate 3D7)) (UniProt O96935). The experiment in a line: P. falciparum M1AAP inhibitors, biochemical, fluorogenic H-Leu-NHMec substrate, 1536-well (AID 1445).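 Further: plate controls were DMSO full reaction for no effect and no enzyme background for full effect.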 The note with it: recombinant M1AAP, H-Leu-NHMec fluorogenic kinetic assay; at 30 µM, stronger effect = higher value unless noted.
Take `CC(C)OCCCNC(=O)c1ccc2c(=O)n(Cc3ccc4c(c3)OCO4)c(=S)[nH]c2c1`: the inhibition was -0.14% (inactive).

Regarding `CCOC(=O)N1CCN(C(=O)c2cnn3ccccc23)CC1`, the inhibition was 10.3% (inactive).

On to `COc1cccc2c1OC1(C)CC2NC(=O)N1Cc1ccccc1` (stereo unspecified), for which the inhibition is 1.39% (inactive).

For `C/C(=N\NC(=O)c1ccccc1)c1cccc(Br)c1`, the inhibition is 4.52% (inactive).

For `COC(=O)c1cc(Br)c(N)cc1OC`, the inhibition was -6.6% (inactive).

Take `COCCCN1C(=O)c2[nH]nc(-c3cc(C)cc(C)c3O)c2C1c1ccc(O)c(OC)c1` (stereo unspecified): the inhibition is 6.71% (inactive).

Consider `c1ccc(SCc2nc(-c3cccnc3)no2)cc1`, for which the inhibition was 2.83% (inactive).

Turning to `O=C1/C(=C/Nc2cccc([N+](=O)[O-])c2)CCc2ccccc21`, the inhibition is 9.22% (inactive).

`COc1ccc(N=C2S/C(=C\c3ccc(OC(C)C(=O)O)c(OC)c3)C(=O)N2CCc2c[nH]c3ccccc23)cc1` (stereo unspecified): the inhibition was 31.6% (inactive).

In the case of `COc1cccc(N2CC(O)Cn3c2nc2c3c(=O)n(CCCc3ccccc3)c(=O)n2C)c1` (stereo unspecified), the inhibition is 2.82% (inactive).

On to `Nc1ccc(-c2ccc(C(=O)O)s2)cn1`, for which the inhibition is 28.6% (inactive).

In the case of `C/C(CC(=O)N1CCCC1)=N\NC(=O)c1cc2ccccc2cc1O`, the inhibition was 10.8% (inactive).

For `O=C(CCc1ccc(O)cc1)NNC(=S)NCCc1ccccc1`, the inhibition was -1.96% (inactive).

Take `Cc1cccc(C)c1OCc1nc2ccccc2c(=O)n1/N=C/c1c[nH]c2ccccc12`: the inhibition is 5.57% (inactive).

For the compound `COc1ccc(S(=O)(=O)Nc2ccc(O)c3ccccc23)cc1`, the inhibition was 5.24% (inactive).

For `C=CCc1c(C)nc2c(C)cccc2c1SC(=N)N`, the inhibition was 1.57% (inactive).

Consider `COC(=O)c1cc(=O)n(Cc2ccc3c(c2)OCO3)c(=Nc2ccccc2)s1`, for which the inhibition was 26.5% (active).

Turning to `CC(C)(C)NC(=O)Cn1nnc(-c2ccc(S(C)(=O)=O)cc2)n1`, the inhibition is 9.97% (inactive).

As to `CCOCCCNC(=O)CN(c1cc([N+](=O)[O-])ccc1OC)S(C)(=O)=O`, the inhibition is 2.57% (inactive).

For the compound `Cc1ccc(Cn2cccc(-c3nc4ccccc4s3)c2=O)cc1`, the inhibition was 10.1% (inactive).

As for `O=C(CNC(=O)c1ccc(F)cc1)N/N=C/c1cc(Br)ccc1OCc1ccccc1`, the inhibition was 0.24% (inactive).

Turning to `CCOC(=O)COc1ccccc1/C=C\[N+](=O)[O-]`, the inhibition is 11.9% (inactive).

For `Cc1ccc(N(C(=O)C2CCC(=O)N2)C2(C(=O)NC3CCCCC3)CCCCC2)cc1` (stereo unspecified), the inhibition was 3.72% (inactive).

Turning to `COc1ccc(C(=O)NNC(=O)CSc2nnc(C)n2C)cc1`, the inhibition is 1% (inactive).

`C=CCOc1ccc(C2c3c(oc4ccccc4c3=O)C(=O)N2CCCN2CCOCC2)cc1` (stereo unspecified): the inhibition was 24.2% (active).

With `NS(=O)(=O)c1cccc(NC(=O)CCSc2ccc(Cl)cc2)c1`, the inhibition was 6.9% (inactive).

Turning to `COc1ccc(NS(=O)(=O)c2cccc(-c3nnc4n3CCCCC4)c2)cc1`, the inhibition is 20% (inactive).

In the case of `COc1ccc(-c2nc3n(n2)C(c2ccccc2Cl)C(C(N)=O)=C(C)N3)cc1` (stereo unspecified), the inhibition is 9.41% (inactive).

As to `COc1ccccc1C1CC(c2c(-c3ccccc3)c3cc(Cl)ccc3[nH]c2=O)=NN1S(C)(=O)=O` (stereo unspecified), the inhibition is 33.3% (inactive).

On to `O=C(CSc1nc2c(c(=O)n1-c1ccc(F)cc1)SCC2)NCC1CCCO1` (stereo unspecified), for which the inhibition was 15.6% (inactive).

As for `O=C(NNC(=O)c1cc(-c2ccccc2)nc2ccccc12)Nc1cccc(Cl)c1`, the inhibition was 6.82% (inactive).

On to `CCCN(CCC)C(=O)CSc1nc2ccsc2c(=O)n1NC(=O)c1ccccc1`, for which the inhibition is 2.56% (inactive).

With `Cc1ccc(C2Nc3ccc4ccccc4c3C3=C2C(=O)CC(C)(C)C3)o1` (stereo unspecified), the inhibition was 16% (inactive).

With `Cc1ccsc1/C=N/NC(=O)c1ccc([N+](=O)[O-])cc1`, the inhibition was 4% (inactive).

As to `CCN1CCN(Cc2oc(CO)cc(=O)c2O)CC1`, the inhibition was 0.53% (inactive).

For `CCc1nn(CCCC(=O)N2CCc3ccccc3C2)c(=O)c2cc3occc3n12`, the inhibition was 23.8% (active).

Turning to `CC1CCc2cccc3c2N1c1cc(C#N)c(C#N)cc1O3` (stereo unspecified), the inhibition is -3.31% (inactive).

In the case of `O=[n+]1c2c(n([O-])c3ccccc31)CCC2`, the inhibition was 26.1% (active).

`Cc1cc(C)n(-c2ccc(F)cc2)c(=O)c1C#N`: the inhibition was 3.92% (inactive).

For `COc1ccccc1C(=O)NN1C(=O)/C(=C/c2cccn2C)SC1=S`, the inhibition is 15.2% (inactive).

Regarding `COc1ccc(-c2nc(SCC(=O)NCc3ccco3)c(-c3ccccc3)[nH]2)cc1OC`, the inhibition was 8.46% (inactive).

Regarding `Cc1ccc(CCNC(=O)c2cc(C)nn2-c2ccccc2)cc1`, the inhibition is 0.72% (inactive).

As to `CCOc1cccc2cc(C(=O)Nc3ccccc3-c3ccccc3)c(=O)oc12`, the inhibition is 1.66% (inactive).

As for `CC(=O)Nc1sc(C)c(C)c1C(=O)Nc1ccc(C)cc1`, the inhibition was 10.1% (inactive).

In the case of `C/C(=N\NC(=S)NC1CCCCC1)c1ccc(O)cc1`, the inhibition is -1.69% (inactive).

Regarding `C/C(CC(=O)Nc1ccccc1C)=N\NC(=O)Cc1csc(N)n1`, the inhibition was 5.41% (inactive).

Consider `NNC(=O)c1ccc(O)cc1O`, for which the inhibition is 11.6% (inactive).

Consider `CCCCn1c(NS(=O)(=O)c2ccc(C)cc2)c(S(=O)(=O)c2ccccc2)c2nc3ccccc3nc21`, for which the inhibition is 11.6% (inactive).

For `O=C(Cc1sc(Nc2ccccc2)nc1-c1ccccc1)NCc1ccccc1`, the inhibition was 7.32% (inactive).

As to `COC(=O)c1c(NC(NC(=O)c2ccccc2)(C(F)(F)F)C(F)(F)F)sc2c1CCN(C)C2`, the inhibition is 2.95% (inactive).

`Cc1nc2ccc(Cl)cc2nc1C`: the inhibition was 5.55% (inactive).

Consider `Cc1ccc2nc(-c3ccc(NC(=O)COCC(=O)O)cc3)sc2c1`, for which the inhibition is 14.2% (inactive).

Regarding `CCOc1cc(CNc2ccc(O)cc2)cc(Br)c1OCc1ccccc1F`, the inhibition was 25.5% (active).

In the case of `CNc1oc(-c2ccc(C)cc2)nc1P(=O)(c1ccccc1)c1ccccc1`, the inhibition is -2.06% (inactive).

Regarding `CCCCc1cc(=O)oc2c(CN3CCCC3)c(O)c(Cl)cc12`, the inhibition is 13.1% (inactive).

As to `CCOc1ccc(C(=O)N(CN2CCCC2=O)c2ccccc2)cc1`, the inhibition is 2.27% (inactive).

Take `O=c1c2[nH]c3ccccc3c2ncn1CCN1CCCCC1`: the inhibition was 8.11% (inactive).

Consider `O=C1Nc2ccc(F)cc2C12Nc1ccccc1-c1nnc(SCc3ccccc3Cl)nc1O2` (stereo unspecified), for which the inhibition is 14.4% (inactive).

For `CCC(C)c1ccc2oc(-c3ccc(NC(=O)Cn4cnc5c(=O)n(C)c(=O)n(C)c54)cc3)nc2c1` (stereo unspecified), the inhibition is 17.4% (inactive).

For `CN(C)c1ccc(/C=C2\C(=N)N3C(=NC2=O)Sc2cc(S(C)(=O)=O)ccc23)cc1`, the inhibition was 12.4% (inactive).

For the compound `COC(=O)c1cc2oc(C)cc2n1CC(=O)N(C)c1ccccc1`, the inhibition is 24.4% (active).

In the case of `COc1ccc(C2c3c(-c4ccccc4)n[nH]c3C(=O)N2c2ccc(C(=O)O)cc2)cc1` (stereo unspecified), the inhibition was 5.67% (inactive).

Regarding `C/C(=N/NC(=O)CCc1c(C)n[nH]c1C)c1cccc([N+](=O)[O-])c1`, the inhibition was 0.36% (inactive).

Take `Cc1ccccc1NC(=O)N1CCc2ccccc2C1`: the inhibition was 1.94% (inactive).

As to `COc1ccc(OC)c(/C=C2\SC(=S)N(Cc3cccnc3)C2=O)c1`, the inhibition was -5.9% (inactive).

For the compound `O=C(O)c1ccc(-c2ccc(/C=C3\NC(=O)N(Cc4ccc(Cl)cc4)C3=O)o2)cc1`, the inhibition is 6.4% (inactive).

Regarding `CC(C(=O)N1CCN(C)CC1)N1C(=O)c2ccccc2C1=O` (stereo unspecified), the inhibition is 7.24% (inactive).

Regarding `COC(=O)c1ccc(OS(=O)(=O)N(C)C)cc1`, the inhibition was -0.39% (inactive).

As for `COc1ccc(C(=O)/C(=C\c2sccc2C)c2nc3ccccc3o2)cc1`, the inhibition is 2.1% (inactive).

For the compound `CCN1CCN(C(=O)CSCc2nc(-c3ccc(OC)c(OC)c3)oc2C)CC1`, the inhibition was 1.5% (inactive).

For `O=C(CN1CCN(Cc2ccc(Cl)cc2)C1=O)NCCN1CCCC1`, the inhibition was 1.07% (inactive).

For `O=[N+]([O-])c1cc2c(cc1/C=N/NS(=O)(=O)c1ccc(Br)cc1)OCO2`, the inhibition is 3.45% (inactive).

Consider `O=C(CCCCn1c(=O)[nH]c2ccccc2c1=O)NCCc1c[nH]c2ccccc12`, for which the inhibition was 3.37% (inactive).

In the case of `CCN(CC)CC(C)CNC(=O)CN1C(=O)CSc2ccc(S(=O)(=O)N3CCOCC3)cc21` (stereo unspecified), the inhibition is 8.54% (inactive).

Consider `Cc1ccc(S(=O)(=O)N2CCCC2C(=O)Nc2ccc(O)cc2)cc1` (stereo unspecified), for which the inhibition was 7.62% (inactive).

Consider `NNC(=O)CSc1nnnn1-c1ccccc1`, for which the inhibition was -3.57% (inactive).

As for `CN(Cc1nc(-c2ccccn2)no1)S(=O)(=O)c1ccc(Cl)cc1`, the inhibition is 0.8% (inactive).

As to `CCOC(=O)C(NC(=O)CC)(Nc1ccccc1OC)C(F)(F)F` (stereo unspecified), the inhibition is -0.34% (inactive).

For the compound `O=C(O)c1cc(-c2ccco2)nc2ccc(Br)cc12`, the inhibition was 5.53% (inactive) and 27.5% (active).

With `CC(=O)c1cc(CN2C(=O)CCC2=O)cs1`, the inhibition was -1.15% (inactive).

In the case of `CCCn1cc(S(=O)(=O)CC(=O)Nc2ccc(OC)cc2OC)c2ccccc21`, the inhibition was -0.94% (inactive).

For `CCn1c2ccccc2c2nnc(SCC(=O)Nc3cc(C)on3)nc21`, the inhibition is 1.82% (inactive).

On to `S=c1[nH]c(-c2ccccc2)cn1/N=C/c1cccnc1`, for which the inhibition was 1.39% (inactive).

As for `O=C(N/N=C/c1ccc(Cl)s1)c1ccccc1[N+](=O)[O-]`, the inhibition is 9.55% (inactive).

As to `Cc1ccc(CNC(=O)C(Cc2ccccc2)NS(=O)(=O)c2cccs2)cc1` (stereo unspecified), the inhibition is -3.28% (inactive).

Consider `O=C(NCCc1ccccc1)c1ccncc1`, for which the inhibition was -0.47% (inactive).

Turning to `CCc1c(C)c2cc(Cl)c(O)c(CN3CCCCC3)c2oc1=O`, the inhibition is -1.01% (inactive).

Regarding `COC1=C(Nc2ccccc2OC)C(=O)c2ccccc2C1=O`, the inhibition is 7.8% (inactive).

For the compound `O=C(NCc1cccs1)C1CCN(c2ccc(S(=O)(=O)N3CCOCC3)cc2Cl)CC1`, the inhibition is -0.57% (inactive).

With `CCn1c(C)nc2cc(C(=O)NNC(=S)Nc3ccc(Cl)cc3)ccc21`, the inhibition is -13.2% (inactive).

In the case of `CCOc1ccc(N(CC(=O)Nc2ccccc2C(=O)NCc2ccco2)S(C)(=O)=O)cc1`, the inhibition is 23.4% (active).

On to `O=C(CSc1nnc(-c2ccc(Cl)cc2)n1Cc1ccco1)Nc1ccc2c(c1)OCCO2`, for which the inhibition was 6.61% (inactive).

On to `COC(=O)c1ccc(COc2ccc(/C=C(\C#N)c3nc4ccccc4[nH]3)cc2OC)o1`, for which the inhibition is 12.6% (inactive).

Take `COc1cccc(NC(=O)CSc2nc3n[nH]c(C)c3c(=N)n2-c2cccc(OC)c2)c1`: the inhibition is 1.29% (inactive).

Turning to `CC(=O)Nc1cc2c(cc1[N+](=O)[O-])OCCO2`, the inhibition is 6.17% (inactive).

With `Cc1ccc(S(=O)(=O)Nc2nc3ccccc3nc2NCc2ccco2)cc1C`, the inhibition is 25.4% (active).

The values are drawn from PubChem BioAssay AID1445 (SRMLSC, 2008).
